# Experimental data from PubChem BioAssay (EPA / NIEHS).
# Records with an inconclusive call do not appear. Activity calls are given as the source filed them. The calls were made as follows: active = hit-call score of the fitted dose curve at least 0.9, where 1 is the maximum; inconclusive = response in the unintended direction; inactive = score below 0.9.
# Biological target: sheep Cyclooxygenase-1 (Cox1), PTGS1 (gene 443551) (UniProt P05979)
# Experiment: NVS_ENZ_oCOX1: NovaScreen (NVS) Enzymatic Assay for sheep Cyclooxygenase-1 (Cox1) (AID 2283239);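 also: actives reduce cyclooxygenase activity so potencies are for inhibitors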
# Outline: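 Cell-free colorimetric assay of enzyme activity in a native extract of ovine seminal vesicles. Absorbance was read 0.66 hour after compound addition. Loss of signal relative to the DMSO negative control was scored, with actives from the 25 uM duplicate primary screen retested in concentration series.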
# Sequence of sheep Cyclooxygenase-1 (Cox1), PTGS1 (gene 443551) (P05979 whole entry, looked up): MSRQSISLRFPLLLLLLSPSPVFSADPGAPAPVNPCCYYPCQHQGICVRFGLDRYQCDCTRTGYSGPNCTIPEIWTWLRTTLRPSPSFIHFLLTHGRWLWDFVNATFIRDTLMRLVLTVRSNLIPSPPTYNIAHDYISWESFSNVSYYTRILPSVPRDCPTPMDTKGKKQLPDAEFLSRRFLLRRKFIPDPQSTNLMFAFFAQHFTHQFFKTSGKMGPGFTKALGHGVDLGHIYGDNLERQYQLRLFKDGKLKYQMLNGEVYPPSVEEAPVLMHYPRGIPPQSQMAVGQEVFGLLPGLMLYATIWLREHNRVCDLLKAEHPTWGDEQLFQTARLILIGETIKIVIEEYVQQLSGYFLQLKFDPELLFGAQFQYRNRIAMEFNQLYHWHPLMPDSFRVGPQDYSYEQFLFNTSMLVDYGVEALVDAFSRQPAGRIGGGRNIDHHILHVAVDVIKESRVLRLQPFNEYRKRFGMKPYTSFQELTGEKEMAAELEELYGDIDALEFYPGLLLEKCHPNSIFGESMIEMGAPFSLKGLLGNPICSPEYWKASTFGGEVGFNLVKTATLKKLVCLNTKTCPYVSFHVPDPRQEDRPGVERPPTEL
Compound,AC50,outcome
CC1CCC(C(C)CS)CC1S (centres undefined),25 µM (active),–
CC(C)[C@@H]1CC[C@@H](C)CC1=O,–,inactive
CCCCCCCCC,–,inactive
COC(=O)c1ccc(C)cc1,–,inactive
CC(=O)OCc1ccc2c(c1)OCO2,–,inactive
CCCCCC(CO)CCC (centres undefined),0.00229 µM (active),–
O=C1OC2(c3cc(Br)c(O)c(Br)c3Oc3c2cc(Br)c(O)c3Br)c2c(Cl)c(Cl)c(Cl)c(Cl)c21,8.68 µM (active),–
CC(C)=CCO,–,inactive
CCn1c2ccccc2c2cc(N)ccc21,3.25 µM (active),–
O=c1[nH]nnc2ccccc12,0.401 µM (active),–
O=C(O)CN(CCN(CC(=O)O)CC(=O)O)CCN(CC(=O)O)CC(=O)O,–,inactive
CC(C)(CO)[N+](=O)[O-],–,inactive

# Biological target: guinea pig Leukotriene D4 Receptor (LTD4), CYSLTR1 (gene 100135514) (UniProt Q2NNR5)
# Sequence (Q2NNR5 whole entry, looked up): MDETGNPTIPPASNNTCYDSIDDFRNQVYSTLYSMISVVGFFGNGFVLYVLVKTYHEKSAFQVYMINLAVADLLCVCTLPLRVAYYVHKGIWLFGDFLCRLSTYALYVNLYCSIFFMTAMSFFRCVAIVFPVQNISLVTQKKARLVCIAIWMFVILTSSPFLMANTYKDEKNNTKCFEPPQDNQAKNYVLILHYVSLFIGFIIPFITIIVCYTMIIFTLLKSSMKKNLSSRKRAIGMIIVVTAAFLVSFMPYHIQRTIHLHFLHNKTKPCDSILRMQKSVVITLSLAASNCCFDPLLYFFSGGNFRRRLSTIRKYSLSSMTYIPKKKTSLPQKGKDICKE
# Experiment: NVS_GPCR_gLTD4: NovaScreen (NVS) G Protein-Coupled Receptor Assay for guinea pig Leukotriene D4 Receptor (LTD4) (AID 2283248)
# Outline: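 Guinea pig lung membrane preparation; bound radioligand measured by filter scintillation after 1 h, loss of signal versus DMSO marking displacement. Compounds tested at 25 uM in duplicate, hits retested to max 50 uM.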
Compound,outcome,AC50
CC(=O)/C=C/C1=C(C)CCCC1(C)C,inactive,–
CCCOCC(C)O (centres undefined),–,7.91 µM (active)
Cc1ccc(O)c(C(C)(C)C)c1,inactive,–
Clc1ccc(Cl)c(Cl)c1Cl,inactive,–

# Biological target: guinea pig Opioid, Kappa 1 Receptor (OpiateK), OPRK1 (gene 100135587) (UniProt P41144)
# Sequence (P41144 whole entry, looked up): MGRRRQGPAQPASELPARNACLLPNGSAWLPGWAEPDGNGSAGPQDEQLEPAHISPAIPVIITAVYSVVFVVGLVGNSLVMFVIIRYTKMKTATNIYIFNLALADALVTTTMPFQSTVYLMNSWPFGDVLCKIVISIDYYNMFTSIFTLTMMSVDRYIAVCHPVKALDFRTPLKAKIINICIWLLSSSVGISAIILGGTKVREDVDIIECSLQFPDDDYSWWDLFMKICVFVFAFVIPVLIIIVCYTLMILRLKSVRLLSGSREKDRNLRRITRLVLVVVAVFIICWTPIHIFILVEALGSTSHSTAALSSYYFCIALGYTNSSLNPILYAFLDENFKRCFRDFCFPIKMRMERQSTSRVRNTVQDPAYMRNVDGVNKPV
# Experiment: NVS_GPCR_gOpiateK: NovaScreen (NVS) G Protein-Coupled Receptor Assay for guinea pig Opioid, Kappa 1 Receptor (OpiateK) (AID 2283252);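 also: radioligand displacement from kappa opioid receptor in guinea pig cerebellar membranes; active means reduced radioligand binding relative to DMSO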
# Outline: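 Radioligand competition binding using guinea pig cerebellum membrane fraction; 2 h exposure; filter radiodetection. Single concentration 25 uM (duplicate), follow-up concentration-response for actives.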
Compound,outcome,AC50
CC1COc2ccccc2N1C(=O)C(Cl)Cl (centres undefined),inactive,–
O=C=NC1CCC(CC2CCC(N=C=O)CC2)CC1 (centres undefined),–,29.3 µM (active)
O=P(c1ccccc1)(c1ccccc1)c1ccccc1,–,11.4 µM (active)

# Biological target: human Adenosine A2a Receptor (AdoRA2a), ADORA2A (gene 135) (UniProt P29274)
# Sequence (P29274 whole entry, looked up): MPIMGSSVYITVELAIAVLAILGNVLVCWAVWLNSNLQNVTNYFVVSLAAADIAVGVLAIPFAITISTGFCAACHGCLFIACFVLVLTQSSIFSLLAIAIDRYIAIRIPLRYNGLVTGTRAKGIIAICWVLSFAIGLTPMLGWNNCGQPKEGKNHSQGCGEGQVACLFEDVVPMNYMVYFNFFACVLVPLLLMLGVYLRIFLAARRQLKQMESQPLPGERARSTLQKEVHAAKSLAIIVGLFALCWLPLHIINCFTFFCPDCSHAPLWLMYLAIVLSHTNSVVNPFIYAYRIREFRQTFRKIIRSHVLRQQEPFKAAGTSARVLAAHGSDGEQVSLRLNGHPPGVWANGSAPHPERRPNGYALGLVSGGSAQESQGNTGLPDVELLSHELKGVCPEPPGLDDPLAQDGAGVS
# Experiment: NVS_GPCR_hAdoRA2a: NovaScreen (NVS) G Protein-Coupled Receptor Assay for human Adenosine A2a Receptor (AdoRA2a) (AID 2283256)
# Outline: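 Compounds screened in duplicate at 25 uM, with actives followed up in concentration series, for displacement of a radioligand from HEK293-derived receptor protein. Bound counts read by filter scintillation at 1.5 hours, DMSO as baseline.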
row,Compound,outcome
1,Nc1cc([N+](=O)[O-])ccc1Cl,inactive
2,NC(=O)c1ccccc1Cl,inactive
3,O=C(O)C[C@H](O)C[C@H](O)/C=C/c1c(C2CC2)nc2ccccc2c1-c1ccc(F)cc1,inactive

# Biological target: D(1A) dopamine receptor (Homo sapiens) (UniProt P21728)
# Sequence (P21728 whole entry, looked up): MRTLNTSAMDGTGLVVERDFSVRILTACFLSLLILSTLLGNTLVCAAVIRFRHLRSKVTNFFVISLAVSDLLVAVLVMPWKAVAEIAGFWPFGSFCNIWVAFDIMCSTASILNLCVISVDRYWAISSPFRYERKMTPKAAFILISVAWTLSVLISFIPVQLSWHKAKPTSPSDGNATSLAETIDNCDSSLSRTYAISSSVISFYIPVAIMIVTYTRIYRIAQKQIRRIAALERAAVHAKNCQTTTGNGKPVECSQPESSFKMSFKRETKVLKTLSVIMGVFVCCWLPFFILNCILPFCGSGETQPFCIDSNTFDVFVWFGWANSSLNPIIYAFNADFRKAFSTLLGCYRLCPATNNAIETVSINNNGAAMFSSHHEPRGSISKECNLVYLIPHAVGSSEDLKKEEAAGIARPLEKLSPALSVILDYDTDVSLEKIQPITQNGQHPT
# Experiment: NVS_GPCR_hDRD1: NovaScreen (NVS) G Protein-Coupled Receptor Assay for human Dopamine Receptor D1 (DRD1) (AID 2283269)
# Outline: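 HEK293-derived receptor preparation; radioligand competitive displacement; 1 h; filtration + scintillation counting. DMSO = negative control/baseline. Primary: 25 uM, duplicate; secondary: concentration–response for actives.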
Compound,outcome,AC50
Cc1ccc2n[nH]nc2c1,inactive,–
c1ccc2sc(SN(C3CCCCC3)C3CCCCC3)nc2c1,inactive,–
O=C1OC2(c3cc(Br)c(O)c(Br)c3Oc3c2cc(Br)c(O)c3Br)c2c(Cl)c(Cl)c(Cl)c(Cl)c21,–,0.423 µM (active)
CCn1c2ccccc2c2cc(N)ccc21,–,38.5 µM (active)
CCCCNC(=O)NS(=O)(=O)c1ccc(C)cc1,inactive,–
CC(C)c1ccc(C(C)C)cc1,inactive,–

# Biological target: Muscarinic acetylcholine receptor M2 (Homo sapiens) (UniProt P08172)
# Sequence (P08172 whole entry, looked up): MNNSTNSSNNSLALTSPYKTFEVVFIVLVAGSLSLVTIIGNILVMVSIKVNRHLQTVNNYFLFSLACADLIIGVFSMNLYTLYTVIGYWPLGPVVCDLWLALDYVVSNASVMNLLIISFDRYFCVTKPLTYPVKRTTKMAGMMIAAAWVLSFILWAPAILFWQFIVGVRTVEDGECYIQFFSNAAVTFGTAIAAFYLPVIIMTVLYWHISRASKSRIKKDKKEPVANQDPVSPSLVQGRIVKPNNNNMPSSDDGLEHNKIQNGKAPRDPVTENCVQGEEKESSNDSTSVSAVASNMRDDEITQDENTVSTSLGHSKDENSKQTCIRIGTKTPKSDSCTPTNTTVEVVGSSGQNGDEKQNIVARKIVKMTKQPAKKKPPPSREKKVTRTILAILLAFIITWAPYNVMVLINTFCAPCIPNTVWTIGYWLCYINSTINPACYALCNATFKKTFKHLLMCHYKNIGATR
# Experiment: NVS_GPCR_hM2: NovaScreen (NVS) G Protein-Coupled Receptor Assay for human Muscarinic, M2 Receptor (AID 2283273)
# Outline: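 Radioligand competition binding, cell-free, receptor from CHO; 1 h incubation; scintillation detection. Primary testing at 25 uM in duplicate.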
Compound,AC50,outcome
Nc1cc(N)cc(C(=O)O)c1,38.1 µM (active),–
CNC[C@H](O)c1cccc(O)c1,29.7 µM (active),–
O=C=NC1CCC(CC2CCC(N=C=O)CC2)CC1 (centres undefined),9.37 µM (active),–
CC(C)(CO)[N+](=O)[O-],–,inactive
CN(CCOc1ccc(CC2SC(=O)NC2=O)cc1)c1ccccn1 (centres undefined),13.2 µM (active),–
COC(=O)OC,–,inactive
